Reference: publication PMC5540273 (PLoS ONE, 2017)

Columns and labels:
Details in all cases: concentration: 1 μM,replicates: in singlicate; n = 1
[1] = test system: RPS6KA4(Kin.Dom.1-N-terminal)
[2] = test system: RPS6KA4(Kin.Dom.2-C-terminal)
[3] = test system: RPS6KA5(Kin.Dom.1-N-terminal)
[4] = test system: RPS6KA5(Kin.Dom.2-C-terminal)
[5] = test system: T1, RSK1(Kin.Dom.1-N-terminal)
T1 construct: gene RPS6KA1

[6] = test system: T2, RSK1(Kin.Dom.2-C-terminal)
T2 construct: gene RPS6KA1

[7] = test system: T3, RSK2(Kin.Dom.1-N-terminal)
T3 construct: gene RPS6KA3

[8] = test system: T4, RSK2(Kin.Dom.2-C-terminal)
T4 construct: gene RPS6KA3

[9] = test system: T5, RSK3(Kin.Dom.1-N-terminal)
T5 construct: gene RPS6KA2

[10] = test system: T6, RSK3(Kin.Dom.2-C-terminal)
T6 construct: gene RPS6KA2
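Also: KINOMEscan kinase panel screen.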

SMILES	%Inh [1] [%]	%Inh [2] [%]	%Inh [3] [%]	%Inh [4] [%]	%Inh [5] [%]	%Inh [6] [%]	%Inh [7] [%]	%Inh [8] [%]	%Inh [9] [%]	%Inh [10] [%]
Cc1ccc(CC(=O)N2CCc3cc(-c4cn(C)c5ncnc(N)c45)ccc32)cc1 [GSK2634758]	16	0	3	0	9	4	0	4	7	0
O=C1NCCc2[nH]c(-c3ccncc3)cc21	15	92.7	0	58	4	35	8	23	16	27
C[C@@H]1CCN(C(=O)N2CCCC2)C[C@@H]1N(C)c1ncnc2[nH]ccc12	0	2	0	0	0	14	10	0	0	22
C[C@@H](Oc1cc(-n2cnc3cc(-c4ccncc4)ccc32)sc1C(N)=O)c1ccccc1Cl [GSK479719]	46	0	9	0	11	7	42	4	30	21
CCn1c(-c2nonc2N)nc2cncc(CNC3CCNCC3)c21.Cl [SB-747651]	44	6	78	0	21	0	16	6	7	9
CC(=O)c1c(-c2ccncc2)[nH]c(-c2ccncc2)c1C [GW493036]	34	0	0	61	26	0	0	0	0	7
CS(=O)(=O)c1cccc(CNc2nc(Nc3ccc4c(c3)[C@@H]3C[C@@H]4CNC3=O)ncc2C(F)(F)F)c1	33	0	0	46	66	7	84	0	85	13
COc1cc2c(Nc3ccc(NC(=O)c4ccccc4)cc3)ncnc2cc1OCCCN1CCOCC1 [GSK301329]	20	0	0	0	11	0	0	1	0	0
CN(c1ccccc1CNc1nc(Nc2ccc3c(c2)CC(=O)N3)ncc1C(F)(F)F)S(C)(=O)=O	89	46	71	14	86	0	89	0	91.1	7
COC(=O)c1cccc(NC(=O)NC2CCN(c3ccnc(Nc4cc(OC)c(OC)c(OC)c4)n3)C2)c1 (centres unmarked) [GSK1379767]	0	0	0	30	21	5	7	1	9	29
COc1cc2nccc(Nc3ccc(Oc4ccccc4)cc3)c2cc1OC.Cl [GI261656]	0	0	0	12	2	0	0	0	0	0
COc1cccc(C2=C(Nc3cccc(Cl)c3)C(=O)NC2=O)c1 [SB-341556]	11	0	5	0	28	24	25	11	1	0
Cc1ccc(C(=O)Nc2ccc(Oc3ccc4nc(NC(=O)C5CC5)cn4c3)c(F)c2)c(=O)n1-c1ccccc1	22	0	0	0	0	0	0	37	22	2
CC(C)S(=O)(=O)N1CCN(Cc2ccc3c(c2)nc(NC(=O)c2ccsc2)n3C[C@H](O)c2ccccc2)CC1 [GW635815]	29	0	12	0	96.1	0	91.8	6	93.5	24
Cn1cc(-c2cccc3c(N)c(C(N)=O)nnc23)cn1	53	30	21	13	0	0	23	44	21	0
O=C(NCC1CC1)c1ccc(-c2cc(C(=O)NC3CC3)ccc2F)cc1 [GW810445]	7	0	0	7	0	3	0	0	0	0
Cn1ccc2ncnc(Oc3ccc(NC(=O)Nc4cccc(C(F)(F)F)c4)c(F)c3)c21	37	0	0	19	0	0	6	13	0	22
O=C(Nc1ccc(Oc2ccc3nc(NC(=O)C4CC4)cn3n2)c(F)c1)c1cccn(-c2ccccc2)c1=O	50	0	0	9	0	0	0	28	0	0
Cc1ccc(Nc2ccnc(Nc3ccc4c(c3)CS(=O)(=O)C4)n2)cc1O.Cl [GW579362]	15	0	0	18	20	7	0	55	47	11
Cc1cccc2c(-c3ccncc3)c(-c3ccc(F)cc3)nn12.Cl [GW461487]	0	0	0	6	11	51	3	32	0	19
Cn1ccc2ncnc(Oc3ccc(NC(=O)Nc4cncc(C(F)(F)F)c4)c(Cl)c3)c21	0	0	83	6	0	0	0	0	9	0
Cl.Nc1n[nH]c2cc(-c3ccccn3)ccc12 [GSK2189892]	15	0	26	0	29	0	0	0	0	0
CS(=O)(=O)Nc1ccc(-c2ccnc3[nH]ccc23)cc1 [GSK993273]	0	94.1	0	86	17	55	35	29	19	54

SMILES	%Inh [1] [%]	%Inh [2] [%]	%Inh [3] [%]	%Inh [4] [%]	%Inh [5] [%]	%Inh [6] [%]	%Inh [7] [%]	%Inh [8] [%]	%Inh [9] [%]	%Inh [10] [%]
CC(C(=O)NC1CCN(c2ccnc(Nc3ccc(F)cc3)n2)C1)c1ccc(Cl)cc1 (centres unmarked) [GSK1379713]	6	5	0	0	0	0	0	17	0	0
Cn1ccc2ncnc(Oc3ccc(NC(=O)Nc4cccc(C(F)(F)F)c4)c(Cl)c3)c21	2	0	0	2	0	86	13	16	0	27
COc1ccc(Nc2nccc(N3CCC(NC(=O)c4cccc(C#N)c4)C3)n2)cc1 (centres unmarked) [GSK1379730]	15	0	5	0	0	0	0	18	0	2
Cl.Cl.NC[C@H](CC1CCCCC1)NC(=O)c1ccc(-c2ccnc3[nH]ccc23)s1 [GSK1581428]	82	79	84	67	23	12	83	0	57	21
Nc1nccc(-c2ccc3c(N)n[nH]c3c2)n1 [GSK1034945]	0	81	7	62	4	32	29	22	31	1
O=C(Nc1cccc(Oc2ccc3nccn3n2)c1)Nc1cccc(C(F)(F)F)c1	24	0	0	0	0	9	8	25	0	0
CC(=O)Nc1nc2cnc(Nc3cc(NC(=O)c4cccc(CC(C)(C)C#N)c4)ccc3C)nc2s1	0	2	13	0	5	0	0	26	0	0
COc1cc2ncn(-c3cc(OCC4CCCCC4)c(C(N)=O)s3)c2cc1OC [GSK204559]	7	0	28	0	8	0	7	30	22	8
CS(=O)c1ccc(-c2coc3ccc(-c4n[nH]c(=O)o4)cc23)cc1 (centres unmarked)	26	85	13	14	0	36	13	0	9	28
Cc1nnc(-c2ccc3occ(-c4ccc(S(C)=O)cc4)c3n2)o1 (centres unmarked)	0	0	9	0	0	14	0	0	0	3
CN1CCN(CCNc2nc3cc(Oc4ccc(NC(=O)Nc5cc(C(F)(F)F)ccc5F)cc4)ccc3[nH]2)CC1.Cl.Cl [GW768504]	5	0	0	1	7	28	0	0	0	8
FC(F)(F)c1cc(Br)cc(Nc2nccc(-c3cnn4ncccc34)n2)c1 [GW810578]	0	0	0	0	0	0	17	0	3	9
CCOC(=O)N1CCC(n2cnc(-c3ccc(F)cc3)c2-c2ccnc(N)n2)CC1 [SB-219952]	6	7	1	0	11	32	23	0	8	36
C[C@@H](Oc1cc(-n2cnc3cc(-c4cnn(C)c4)ccc32)sc1C(N)=O)c1ccccc1Cl [GSK580432]	82	0	5	6	45	0	60	2	77	0
CCCC(=O)Nc1n[nH]c2ncccc12 [SB-601436]	3	3	0	0	0	0	19	0	0	0
CC(=O)Nc1ccc(-c2cc3ncnc(SCC(=O)O)c3s2)cc1	6	47	0	15	0	25	0	0	14	19
C[C@@H]1CNc2c(sc3ccc4nc(-c5ccc(O)cc5)ccc4c23)C(=O)N1	6	98.8	2	17	6	12	58	70	12	47
NC(=O)c1ccc(-c2cc3ncnc(SCC(=O)O)c3s2)cc1	0	24	7	0	0	0	1	0	2	7
COC(=O)Nc1nc2cc(Oc3ccc(NC(=O)Nc4cc(C(F)(F)F)ccc4Cl)cc3)ccc2[nH]1.Cl [GW697465]	0	0	14	0	0	0	0	10	21	13
O=C(NOCC1CC1)c1cc(Br)c(F)c(F)c1Nc1ccc(I)cc1Cl	0	0	0	9	0	38	9	0	1	33
CNC(=O)c1ccccc1Nc1nc(Nc2cccc(CS(C)(=O)=O)c2)ncc1C.O=CO [GSK1520489]	95.7	0	43	0	96.5	43	99.9	12	99	0
NC(=O)Nc1sc(-c2ccc(F)cc2)cc1C(N)=O [GW789449]	46	7	0	0	54	33	68	45	21	7
Cn1ccc2ncnc(Oc3ccc(NC(=O)Nc4cnn(C(C)(C)C)c4)c(Cl)c3)c21	0	5	32	0	0	27	11	0	0	9

SMILES	%Inh [1] [%]	%Inh [2] [%]	%Inh [3] [%]	%Inh [4] [%]	%Inh [5] [%]	%Inh [6] [%]	%Inh [7] [%]	%Inh [8] [%]	%Inh [9] [%]	%Inh [10] [%]
CN1CCN(CCCNc2nccc(-c3c(-c4ccc(F)cc4)nn4cc(C(N)=O)ccc34)n2)CC1 [GW622475]	13	0	19	14	28	63	0	100	12	14
C[C@@H](Oc1cc(-n2cnc3ccc(-c4ccncc4)cc32)sc1C(N)=O)c1ccccc1Cl [GSK483724]	20	0	25	5	40	0	34	0	39	0
CCN1CCN(CCCC(=O)Nc2n[nH]c3nc(-c4ccc(O)cc4)c(Br)cc23)CC1 [SB-731579]	5	98.5	4	0	0	0	13	0	0	30
Cc1n[nH]c2cc(Nc3ccnc(Nc4cccc(CN5CCOCC5)c4)n3)ccc12 [GW682569]	0	0	0	21	3	28	22	20	0	0
O=C(Nc1n[nH]c2cc(-c3ccco3)ccc12)C1CC1 [SB-737447]	0	18	0	23	16	0	22	0	18	0
Cc1ccn2nc(-c3ccc(F)cc3)c(-c3ccncc3)c2c1.Cl [GW457859]	0	0	44	27	0	44	0	0	0	24
CCn1c(-c2nonc2N)nc2cncc(Br)c21 [SB-738004]	3	86	–	–	0	38	50	27	9	6
O=C(Nc1ccccc1)c1cccc(Oc2ccc3nccn3n2)c1	0	10	0	16	0	100	9	46	24	0
COc1cccc(CNC(=O)NC2CCN(c3ccnc(Nc4cc(OC)c(OC)c(OC)c4)n3)C2)c1 (centres unmarked) [GSK1379765]	1	0	0	0	17	0	7	29	22	1
COC(=O)c1cccc(NC(=O)NC2CCN(c3ccnc(NCc4ccc(F)cc4)n3)CC2)c1 [GSK1379860]	7	0	7	0	18	0	0	9	3	0
COc1cccc(OC)c1C(=O)Nc1cccc(-c2nn3ccccc3c2-c2ccnc(Nc3cccc(F)c3)n2)c1 [GSK361065]	8	14	0	0	36	0	0	13	6	15
Cn1ccc2ncnc(Oc3ccc(NC(=O)Nc4cc(C(C)(C)C)on4)c(Cl)c3)c21	0	13	0	6	0	17	16	1	0	8
Cc1cccc(-c2nc(Nc3ccncc3)c3sccc3n2)n1 [GW869641]	30	7	19	0	2	8	41	50	7	21
OCCn1cc(-c2cnc3nnn(Cc4ccc5ncccc5c4)c3n2)cn1	1	0	0	2	9	0	0	0	0	0
C[C@@H]1CNc2c(sc3ccc4nc(-c5ccncc5)ccc4c23)C(=O)N1	33	98.7	0	0	0	0	4	0	10	33
O=c1[nH]cc(-c2ccc(O)cc2)c2sc(-c3ccncc3)cc12 [GSK1033723]	0	0	4	21	10	0	0	23	0	3
Cc1ccc2c(-c3ccnc(Nc4ccc(C(F)(F)F)cc4)n3)cnn2n1 [GW819776]	28	0	0	0	19	8	53	0	0	7
c1ccc(Oc2ccc(Nc3ccnc4ccc(-c5ccccn5)cc34)cc2)cc1 [GW407034]	11	0	3	0	10	0	7	8	19	0
N#Cc1cccc(C(=O)NC2CCN(c3ccnc(Nc4ccc(F)cc4)n3)C2)c1 (centres unmarked) [GSK1379708]	0	0	0	0	15	0	0	0	0	0
CN(c1ccc2c(c1)nc(NCc1ccc(F)cc1)n2C)c1ccnc(Nc2ccc(CS(C)(=O)=O)cc2)n1.Cl [GW813244]	12	0	0	4	0	32	31	0	9	28
Cn1ccc2ncnc(Oc3ccc(NC(=O)Nc4ccnc(C(F)(F)F)c4)c(Cl)c3)c21	0	7	3	7	0	9	0	35	0	1
